The values below come from publication PMC7862700, “An all-to-all approach to the identification of sequence-specific readers for epigenetic DNA modifications on cytosine”.

Experiment in all cases: DAPPL (digital affinity profiling via proximity ligation, sequencing); 10 mM Tris-HCl pH 7.5, 50 mM NaCl, 1 mM DTT, 4% glycerol, room temperature, 30 min; GST-TFs on glutathione beads, 16-mer random dsDNA library, 0.1% formaldehyde crosslink after washing; high values mean tight binding
One assay deals with T1, FEV (Homo sapiens, UniProt Q99581 1-238).
T1 sequence: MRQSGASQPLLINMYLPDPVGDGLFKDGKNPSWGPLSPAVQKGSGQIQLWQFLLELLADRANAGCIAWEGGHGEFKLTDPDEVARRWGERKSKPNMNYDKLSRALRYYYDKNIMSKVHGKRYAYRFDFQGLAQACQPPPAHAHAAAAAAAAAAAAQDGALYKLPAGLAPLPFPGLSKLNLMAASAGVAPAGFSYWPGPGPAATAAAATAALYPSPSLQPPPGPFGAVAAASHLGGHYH
The note with it: protein: recombinant; tags: N-terminal GST; dsDNA, one strand shown. A digest of the protocol: (§1)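 After expression in yeast as GST fusions, human transcription factors were bound to glutathione beads, DNA-barcoded and mixed with a tag-only sample. The pools were incubated with 200 nmole of a 16-mer random double-stranded DNA library in Tris/NaCl/DTT/glycerol buffer (30 min, room temperature), washed and crosslinked with 0.1% formaldehyde. Proximity ligation with BsaI/T4 ligase ran for 1 h at 37 °C, before PCR amplification and sequencing on an Illumina NextSeq500. Binding signal is a hexamer's read frequency for a factor divided by its frequency for the tag-only sample.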

The target of the next assay is ETV5 (Homo sapiens, UniProt P41161 1-510). Conditions: protein: recombinant; tags: N-terminal GST; dsDNA, one strand shown. A digest of the protocol:
as §1

The next assay concerns the target HSF1 (Homo sapiens, UniProt Q00613 1-529). Conditions: protein: recombinant; tags: N-terminal GST; chain copies: 3; dsDNA, one strand shown. The procedure, abridged:
as §1

The target of a further assay is T2, SPIC (Homo sapiens, UniProt Q8N5J4 1-248).
T2 sequence: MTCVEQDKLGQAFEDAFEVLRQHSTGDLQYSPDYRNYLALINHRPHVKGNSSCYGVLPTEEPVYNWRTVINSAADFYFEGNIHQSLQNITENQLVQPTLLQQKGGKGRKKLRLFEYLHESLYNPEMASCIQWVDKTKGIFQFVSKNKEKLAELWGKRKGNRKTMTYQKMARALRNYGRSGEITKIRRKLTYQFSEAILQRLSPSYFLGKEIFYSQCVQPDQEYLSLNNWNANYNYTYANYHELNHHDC
Conditions: protein: recombinant; tags: N-terminal GST; dsDNA, one strand shown. The procedure, abridged: as §1

For the next assay, the target named is ELF4 (Homo sapiens, UniProt Q99607 1-663). Conditions: protein: recombinant; tags: N-terminal GST; dsDNA, one strand shown. A digest of the protocol: as §1
For another assay, the target named is T3, ELK4 (Homo sapiens, UniProt P28324-2 1-405).
T3 sequence: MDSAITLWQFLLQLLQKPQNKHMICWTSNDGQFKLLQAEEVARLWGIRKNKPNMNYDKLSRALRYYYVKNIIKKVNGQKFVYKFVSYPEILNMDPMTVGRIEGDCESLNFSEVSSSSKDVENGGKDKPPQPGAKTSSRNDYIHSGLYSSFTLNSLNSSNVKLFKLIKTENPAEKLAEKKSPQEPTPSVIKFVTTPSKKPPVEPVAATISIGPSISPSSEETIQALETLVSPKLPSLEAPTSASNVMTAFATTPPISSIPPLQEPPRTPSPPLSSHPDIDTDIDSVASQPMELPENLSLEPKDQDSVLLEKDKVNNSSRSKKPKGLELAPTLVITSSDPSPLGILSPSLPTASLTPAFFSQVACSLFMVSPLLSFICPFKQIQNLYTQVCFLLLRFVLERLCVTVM
Conditions: protein: recombinant; tags: N-terminal GST; dsDNA, one strand shown. A digest of the protocol:
as §1

The target of a further assay is T4, ETV2 (Homo sapiens, UniProt O00321 1-342).
T4 sequence: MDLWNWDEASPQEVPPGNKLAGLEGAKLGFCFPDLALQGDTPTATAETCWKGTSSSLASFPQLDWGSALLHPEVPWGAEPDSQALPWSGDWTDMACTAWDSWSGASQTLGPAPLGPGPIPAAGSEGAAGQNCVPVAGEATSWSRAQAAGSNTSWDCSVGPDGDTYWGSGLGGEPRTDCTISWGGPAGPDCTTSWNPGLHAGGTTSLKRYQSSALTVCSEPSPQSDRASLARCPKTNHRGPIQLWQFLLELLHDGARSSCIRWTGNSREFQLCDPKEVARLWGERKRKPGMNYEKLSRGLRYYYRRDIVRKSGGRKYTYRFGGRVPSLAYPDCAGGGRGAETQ
Conditions: protein: recombinant; tags: N-terminal GST; dsDNA, one strand shown. A digest of the protocol:
as §1

For the next assay, the target named is T5, ELF3 (Homo sapiens, UniProt P78545 1-371).
T5 sequence: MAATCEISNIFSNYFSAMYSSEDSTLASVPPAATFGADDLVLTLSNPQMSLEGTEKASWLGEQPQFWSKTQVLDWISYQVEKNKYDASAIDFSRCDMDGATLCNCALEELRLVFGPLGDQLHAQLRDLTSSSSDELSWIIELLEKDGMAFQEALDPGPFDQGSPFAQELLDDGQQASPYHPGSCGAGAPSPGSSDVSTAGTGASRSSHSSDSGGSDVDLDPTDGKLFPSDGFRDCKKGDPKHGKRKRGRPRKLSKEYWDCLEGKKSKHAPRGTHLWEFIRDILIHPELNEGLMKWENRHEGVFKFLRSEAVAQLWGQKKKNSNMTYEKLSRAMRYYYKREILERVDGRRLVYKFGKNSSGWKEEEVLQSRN
Conditions: protein: recombinant; tags: N-terminal GST; dsDNA, one strand shown. A digest of the protocol:
as §1

For a further assay, the target named is CRX (Homo sapiens, UniProt O43186 1-299). The note with it: protein: recombinant; tags: N-terminal GST; dsDNA, one strand shown. A digest of the protocol: as §1
A further assay deals with ETV1 (Homo sapiens, UniProt P50549 1-477). The note with it: protein: recombinant; tags: N-terminal GST; dsDNA, one strand shown. A digest of the protocol: as §1
For another assay, the target named is T6, ERF (Homo sapiens, UniProt P50548 1-548).
T6 sequence: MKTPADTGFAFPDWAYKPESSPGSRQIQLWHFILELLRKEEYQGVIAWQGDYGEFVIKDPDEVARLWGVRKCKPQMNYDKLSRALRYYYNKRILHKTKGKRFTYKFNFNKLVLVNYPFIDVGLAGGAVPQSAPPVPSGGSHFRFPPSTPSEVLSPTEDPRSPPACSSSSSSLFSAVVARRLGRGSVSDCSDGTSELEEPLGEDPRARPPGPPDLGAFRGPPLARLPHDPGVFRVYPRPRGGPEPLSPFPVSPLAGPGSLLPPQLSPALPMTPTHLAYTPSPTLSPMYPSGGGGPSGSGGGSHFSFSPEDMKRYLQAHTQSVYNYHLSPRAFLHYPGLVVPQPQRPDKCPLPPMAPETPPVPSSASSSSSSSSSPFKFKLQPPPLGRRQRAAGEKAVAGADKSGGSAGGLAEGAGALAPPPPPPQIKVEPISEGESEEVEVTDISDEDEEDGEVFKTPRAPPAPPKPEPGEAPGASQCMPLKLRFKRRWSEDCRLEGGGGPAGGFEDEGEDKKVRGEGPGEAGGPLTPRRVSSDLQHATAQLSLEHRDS
Conditions: protein: recombinant; tags: N-terminal GST; dsDNA, one strand shown. A digest of the protocol:
as §1

The next assay concerns the target T7, ETV3L (Homo sapiens, UniProt Q6ZN32 1-361).
T7 sequence: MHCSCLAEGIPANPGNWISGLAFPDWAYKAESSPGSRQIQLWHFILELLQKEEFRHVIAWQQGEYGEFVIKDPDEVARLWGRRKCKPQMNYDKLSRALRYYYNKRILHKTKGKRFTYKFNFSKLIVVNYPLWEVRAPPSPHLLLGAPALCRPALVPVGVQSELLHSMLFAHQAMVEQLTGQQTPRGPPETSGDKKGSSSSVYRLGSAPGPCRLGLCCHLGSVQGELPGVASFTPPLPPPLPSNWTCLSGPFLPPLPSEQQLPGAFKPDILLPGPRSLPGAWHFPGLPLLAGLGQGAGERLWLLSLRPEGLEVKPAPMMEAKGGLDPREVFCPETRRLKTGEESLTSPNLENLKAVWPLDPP
Conditions: protein: recombinant; tags: N-terminal GST; dsDNA, one strand shown. A digest of the protocol: as §1

For another assay, the target named is T8, ETS2 (Homo sapiens, UniProt P15036 1-469).
T8 sequence: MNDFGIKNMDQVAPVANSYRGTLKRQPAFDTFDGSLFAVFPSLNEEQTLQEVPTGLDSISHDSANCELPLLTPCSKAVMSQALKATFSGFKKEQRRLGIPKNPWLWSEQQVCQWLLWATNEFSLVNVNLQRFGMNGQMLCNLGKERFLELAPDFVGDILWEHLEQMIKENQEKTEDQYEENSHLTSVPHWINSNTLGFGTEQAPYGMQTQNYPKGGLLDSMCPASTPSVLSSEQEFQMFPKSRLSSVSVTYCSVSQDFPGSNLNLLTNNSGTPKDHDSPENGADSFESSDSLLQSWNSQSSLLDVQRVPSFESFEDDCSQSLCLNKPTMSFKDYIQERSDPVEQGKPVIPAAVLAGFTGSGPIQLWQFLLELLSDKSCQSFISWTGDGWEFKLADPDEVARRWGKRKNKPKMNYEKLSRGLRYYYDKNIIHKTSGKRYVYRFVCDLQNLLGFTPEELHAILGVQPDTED
The note with it: protein: recombinant; tags: N-terminal GST; dsDNA, one strand shown. The procedure, abridged: as §1

The target in another assay is T9, SPDEF (Homo sapiens, UniProt O95238 1-335).
T9 sequence: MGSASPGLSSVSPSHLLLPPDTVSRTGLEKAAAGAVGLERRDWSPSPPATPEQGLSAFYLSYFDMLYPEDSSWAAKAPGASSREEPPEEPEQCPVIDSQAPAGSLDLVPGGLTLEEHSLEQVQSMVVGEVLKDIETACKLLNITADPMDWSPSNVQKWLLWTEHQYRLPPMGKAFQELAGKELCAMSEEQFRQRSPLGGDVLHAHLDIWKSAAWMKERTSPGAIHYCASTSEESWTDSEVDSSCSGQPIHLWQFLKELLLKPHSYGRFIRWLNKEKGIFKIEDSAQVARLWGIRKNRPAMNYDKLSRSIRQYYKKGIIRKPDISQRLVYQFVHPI
Conditions: protein: recombinant; tags: N-terminal GST; dsDNA, one strand shown. The procedure, abridged: as §1

For another assay, the target named is T10, ETV7 (Homo sapiens, UniProt Q9Y603 1-341).
T10 sequence: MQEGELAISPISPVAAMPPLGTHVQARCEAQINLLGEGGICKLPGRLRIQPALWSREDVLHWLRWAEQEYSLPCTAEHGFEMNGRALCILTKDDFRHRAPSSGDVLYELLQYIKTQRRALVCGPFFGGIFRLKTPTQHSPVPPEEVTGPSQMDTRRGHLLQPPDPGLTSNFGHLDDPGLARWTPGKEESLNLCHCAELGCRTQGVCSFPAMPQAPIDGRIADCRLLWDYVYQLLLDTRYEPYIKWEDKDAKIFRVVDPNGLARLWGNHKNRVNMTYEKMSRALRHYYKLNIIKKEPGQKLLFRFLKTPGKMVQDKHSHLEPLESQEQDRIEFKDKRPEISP
The note with it: protein: recombinant; tags: N-terminal GST; dsDNA, one strand shown. The procedure, abridged: as §1

The next assay concerns the target T11, ELF5 (Homo sapiens, UniProt Q9UKW6-2 1-255).
T11 sequence: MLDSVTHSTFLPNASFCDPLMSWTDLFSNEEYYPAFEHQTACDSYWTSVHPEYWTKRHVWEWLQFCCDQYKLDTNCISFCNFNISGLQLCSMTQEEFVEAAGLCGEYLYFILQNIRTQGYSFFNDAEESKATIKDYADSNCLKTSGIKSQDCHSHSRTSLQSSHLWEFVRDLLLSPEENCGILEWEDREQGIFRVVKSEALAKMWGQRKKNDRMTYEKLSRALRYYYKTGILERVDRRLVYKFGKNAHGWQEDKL
The note with it: protein: recombinant; tags: N-terminal GST; dsDNA, one strand shown. The procedure, abridged:
as §1

For a further assay, the target named is T12, ETV3 (Homo sapiens, UniProt P41162-2 1-143).
T12 sequence: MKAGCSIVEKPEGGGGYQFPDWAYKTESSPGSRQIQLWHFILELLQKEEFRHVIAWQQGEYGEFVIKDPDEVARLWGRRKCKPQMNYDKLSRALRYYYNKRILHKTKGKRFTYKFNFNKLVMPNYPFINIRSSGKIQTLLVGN
The note with it: protein: recombinant; tags: N-terminal GST; dsDNA, one strand shown. A digest of the protocol:
as §1

The target in the next assay is ETV6 (Homo sapiens, UniProt P41212 1-452). The note with it: protein: recombinant; tags: N-terminal GST; dsDNA, one strand shown. A digest of the protocol: as §1
Sequence of ETV6 (P41212 whole entry): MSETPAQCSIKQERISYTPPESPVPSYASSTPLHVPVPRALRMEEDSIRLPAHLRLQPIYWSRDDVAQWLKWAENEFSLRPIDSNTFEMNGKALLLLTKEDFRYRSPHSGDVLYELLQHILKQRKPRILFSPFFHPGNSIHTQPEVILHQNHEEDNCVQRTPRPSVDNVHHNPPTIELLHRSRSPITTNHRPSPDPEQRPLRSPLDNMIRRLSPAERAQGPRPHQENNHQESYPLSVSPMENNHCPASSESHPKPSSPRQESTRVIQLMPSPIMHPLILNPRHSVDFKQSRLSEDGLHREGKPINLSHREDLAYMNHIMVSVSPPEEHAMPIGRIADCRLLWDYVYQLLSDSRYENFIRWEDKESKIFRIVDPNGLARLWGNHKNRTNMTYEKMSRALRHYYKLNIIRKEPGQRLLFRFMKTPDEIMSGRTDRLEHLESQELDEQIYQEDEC

Sequence of ETV5 (P41161 whole entry): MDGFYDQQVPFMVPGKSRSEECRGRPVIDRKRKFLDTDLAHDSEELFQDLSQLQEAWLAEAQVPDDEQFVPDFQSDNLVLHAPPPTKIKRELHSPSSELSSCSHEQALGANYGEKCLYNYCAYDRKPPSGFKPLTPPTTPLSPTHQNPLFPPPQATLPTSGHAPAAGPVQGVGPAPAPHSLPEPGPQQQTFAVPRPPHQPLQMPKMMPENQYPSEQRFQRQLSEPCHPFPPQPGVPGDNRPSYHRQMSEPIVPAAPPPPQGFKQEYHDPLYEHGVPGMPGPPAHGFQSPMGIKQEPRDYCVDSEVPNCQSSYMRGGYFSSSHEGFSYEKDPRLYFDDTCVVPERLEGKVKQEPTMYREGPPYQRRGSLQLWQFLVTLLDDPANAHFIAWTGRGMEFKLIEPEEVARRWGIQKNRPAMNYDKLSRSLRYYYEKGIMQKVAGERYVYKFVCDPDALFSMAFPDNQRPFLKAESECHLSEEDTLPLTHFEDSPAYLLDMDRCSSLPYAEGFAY
Sequence of HSF1 (Q00613 whole entry): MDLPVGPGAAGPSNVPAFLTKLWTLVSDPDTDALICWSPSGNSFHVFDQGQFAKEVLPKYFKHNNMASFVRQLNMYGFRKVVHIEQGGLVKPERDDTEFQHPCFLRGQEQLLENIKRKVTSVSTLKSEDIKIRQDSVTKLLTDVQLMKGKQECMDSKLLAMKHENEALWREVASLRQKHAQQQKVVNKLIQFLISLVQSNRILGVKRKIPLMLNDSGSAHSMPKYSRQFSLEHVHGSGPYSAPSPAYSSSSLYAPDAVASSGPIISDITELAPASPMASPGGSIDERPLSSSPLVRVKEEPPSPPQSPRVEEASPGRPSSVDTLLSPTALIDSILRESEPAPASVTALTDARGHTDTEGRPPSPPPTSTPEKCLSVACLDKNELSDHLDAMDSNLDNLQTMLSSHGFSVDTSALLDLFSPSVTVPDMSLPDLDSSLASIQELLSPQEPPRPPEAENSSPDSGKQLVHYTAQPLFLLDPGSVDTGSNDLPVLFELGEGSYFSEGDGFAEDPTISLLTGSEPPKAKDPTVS
Sequence of ETV1 (P50549 whole entry): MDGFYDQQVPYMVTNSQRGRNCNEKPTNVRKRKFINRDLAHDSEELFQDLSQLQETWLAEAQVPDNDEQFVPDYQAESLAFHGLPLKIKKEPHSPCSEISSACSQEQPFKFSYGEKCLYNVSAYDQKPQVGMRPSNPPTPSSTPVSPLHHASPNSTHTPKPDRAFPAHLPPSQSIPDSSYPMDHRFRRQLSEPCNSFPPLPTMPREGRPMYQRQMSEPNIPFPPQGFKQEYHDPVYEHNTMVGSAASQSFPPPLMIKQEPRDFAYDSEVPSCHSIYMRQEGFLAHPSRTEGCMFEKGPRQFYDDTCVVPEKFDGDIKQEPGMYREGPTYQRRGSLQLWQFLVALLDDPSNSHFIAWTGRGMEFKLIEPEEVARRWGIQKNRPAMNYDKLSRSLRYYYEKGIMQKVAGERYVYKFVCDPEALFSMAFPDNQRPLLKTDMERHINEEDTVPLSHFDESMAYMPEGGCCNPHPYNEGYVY
Sequence of ELF4 (Q99607 whole entry): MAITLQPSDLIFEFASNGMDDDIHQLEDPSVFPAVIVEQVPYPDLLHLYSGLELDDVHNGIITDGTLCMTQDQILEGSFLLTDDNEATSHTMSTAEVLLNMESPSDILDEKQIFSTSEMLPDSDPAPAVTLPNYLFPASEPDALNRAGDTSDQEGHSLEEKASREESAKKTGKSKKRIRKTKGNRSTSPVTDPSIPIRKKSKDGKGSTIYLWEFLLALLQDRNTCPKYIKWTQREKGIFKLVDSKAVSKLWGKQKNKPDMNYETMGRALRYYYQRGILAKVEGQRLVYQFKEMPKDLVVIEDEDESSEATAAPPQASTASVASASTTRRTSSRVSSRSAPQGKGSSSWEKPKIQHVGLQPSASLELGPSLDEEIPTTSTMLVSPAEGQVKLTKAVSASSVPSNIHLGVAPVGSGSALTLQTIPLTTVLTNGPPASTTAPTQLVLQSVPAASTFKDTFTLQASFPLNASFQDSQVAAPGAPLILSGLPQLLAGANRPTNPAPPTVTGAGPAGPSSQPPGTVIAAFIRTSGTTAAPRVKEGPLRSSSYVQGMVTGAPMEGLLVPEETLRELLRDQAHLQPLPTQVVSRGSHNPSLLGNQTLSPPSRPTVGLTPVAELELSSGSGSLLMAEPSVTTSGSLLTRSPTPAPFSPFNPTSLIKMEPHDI
Sequence of CRX (O43186 whole entry): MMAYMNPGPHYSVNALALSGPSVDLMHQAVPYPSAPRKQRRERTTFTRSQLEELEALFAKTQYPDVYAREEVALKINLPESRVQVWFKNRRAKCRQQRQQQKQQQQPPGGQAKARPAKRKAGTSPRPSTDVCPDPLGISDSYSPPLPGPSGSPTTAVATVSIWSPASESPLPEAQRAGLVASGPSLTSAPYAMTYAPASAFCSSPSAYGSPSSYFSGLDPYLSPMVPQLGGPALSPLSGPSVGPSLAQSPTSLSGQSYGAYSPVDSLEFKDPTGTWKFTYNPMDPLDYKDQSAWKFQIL

Take TTCACT: the binding signal is 1.4 fold enrichment (6-mer frequency, TF over GST control) with FEV; 1.31 fold enrichment (6-mer frequency, TF over GST control) with ETV5; 1.13 fold enrichment (6-mer frequency, TF over GST control) with HSF1; 1.16 fold enrichment (6-mer frequency, TF over GST control) in the assay with SPIC; 1.34 fold enrichment (6-mer frequency, TF over GST control) with ELF4; 1.42 fold enrichment (6-mer frequency, TF over GST control) in the assay with ELK4. In addition, the binding signal is 1.39 fold enrichment (6-mer frequency, TF over GST control) in the assay with ETV2; 1.2 fold enrichment (6-mer frequency, TF over GST control) with ELF3; 1.1 fold enrichment (6-mer frequency, TF over GST control) with CRX; 1.33 fold enrichment (6-mer frequency, TF over GST control) with ETV1; 1.42 fold enrichment (6-mer frequency, TF over GST control) with ERF; 1.4 fold enrichment (6-mer frequency, TF over GST control) in the assay with ETV3L. The binding signal with ETS2 is 1.41 fold enrichment (6-mer frequency, TF over GST control); in the assay with SPDEF it was 1.32 fold enrichment (6-mer frequency, TF over GST control); with ETV7 it was 1.36 fold enrichment (6-mer frequency, TF over GST control); with ELF5 it was 1.32 fold enrichment (6-mer frequency, TF over GST control); with ETV3, 1.3 fold enrichment (6-mer frequency, TF over GST control); in the assay with ETV6, 1.23 fold enrichment (6-mer frequency, TF over GST control).
